NPC1 promoter act = activators of NPC1 promoter; hit rate 2.4% among 320,000; Huh7 NPC1 promoter luciferase reporter, 24 h; Potency, µM (series often up to 9.22 µM), for the others: at the highest dose activation, most hits filed as activators; AID 485313; further: % of control where 0% means no effect; nearly all actives have a fitted effect of over 60% in size
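Readout is luciferase luminescence, reflecting NPC1 promoter activation in stably transfected Huh7 cells after 24 h compound exposure at 37 °C in reduced-serum medium with 10% FBS.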
FLuc modulator = inhibits or activates purified firefly luciferase, miR-21 counter-screen | P08659 | purified FLuc, Km substrates, luminescence inhibition | Potency, µM (titrated, usually from 57.5 µM), for inactives: at the top dose activity change, negative = inhibition, actives largely listed as inhibitors | hit rate 6.9% among 360,000 | AID 588342;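 further: plate controls were vehicle for no effect and reference inhibitor for full effect; nearly all actives have a fitted effect of over 55% in size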
Target sequence (P08659 whole entry, looked up): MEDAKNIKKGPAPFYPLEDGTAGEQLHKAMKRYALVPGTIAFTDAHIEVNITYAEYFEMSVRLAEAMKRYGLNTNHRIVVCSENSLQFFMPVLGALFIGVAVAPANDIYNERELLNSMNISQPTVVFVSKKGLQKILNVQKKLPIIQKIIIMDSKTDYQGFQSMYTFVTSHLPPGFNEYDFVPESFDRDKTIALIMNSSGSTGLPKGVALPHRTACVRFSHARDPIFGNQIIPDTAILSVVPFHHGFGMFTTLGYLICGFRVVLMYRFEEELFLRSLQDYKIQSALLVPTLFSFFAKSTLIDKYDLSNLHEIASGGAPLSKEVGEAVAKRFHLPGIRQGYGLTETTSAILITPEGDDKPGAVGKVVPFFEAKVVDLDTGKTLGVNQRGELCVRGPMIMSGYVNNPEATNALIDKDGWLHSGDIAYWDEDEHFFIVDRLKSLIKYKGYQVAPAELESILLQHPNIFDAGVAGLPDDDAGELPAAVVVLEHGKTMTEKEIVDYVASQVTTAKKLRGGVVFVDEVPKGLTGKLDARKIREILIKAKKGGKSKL
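Purified P. pyralis luciferase, 10 nM final, with Km-level 10 uM D-luciferin and 10 uM ATP in 50 mM Tris acetate pH 7.5, 10 mM Mg acetate, 0.01% Tween-20, 0.05% BSA; 6-point qHTS titration about 60 µM downward; luminescence read.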
Rab9 prom act = activates the Rab9 promoter; Huh7 Rab9 promoter-luciferase reporter, luminescence, 24 h; Potency, µM (top dose mostly 9.22 µM), for inactives: top-dose activation, negative = inhibition, hits mostly activators; hit rate 2.8% among 320,000; further: % of control where 0% means no effect; nearly all actives have a fitted effect of over 60% in size
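Stable Rab9-luc Huh7, 1500 cells/well, 2 h settle; cmpd in DMSO, 24 h, 37 °C/5% CO2; luciferase reagent 10 min RT; luminescence.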
SMN2 splice enh = enhancers of SMN2 splice variant expression; HEK293 SMN2-luciferase splicing reporter, luminescence, 30-36 h; hit rate 2.8% among 210,000; Potency, µM (titrated, usually from 46.1 µM), without a hit: at the top dose activity change, positive = activation, actives largely listed as activators; AID 1458; further: % of control where 0% means no effect; nearly all actives have a fitted effect of over 55% in size
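HEK293 cells carry an SMN2 […]–luciferase reporter in which exon 7 inclusion puts luciferase in frame. Cells were plated 10-12 h before compound addition, then incubated 30-36 h at 37C. ONE-Glo luminescence was read; sodium butyrate at 4.5 mM final served as control.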
ELG1 genotoxic = inducers of genotoxicity in HEK293T ELG1-luciferase cells; HEK293T ELG1-luciferase reporter, luminescence, 16 h; Potency, µM (top dose mostly 46 µM), without a hit: at the top dose activity change, positive = activation, most hits filed as activators; hit rate 1.3% among 330,000; further: % of control where 0% means no effect; nearly all actives have a fitted effect of over 60% in size
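Genotoxicity was scored as increased ELG1-luciferase reporter signal, measured by ONE-Glo luminescence (30 min, room temperature). Compound or vehicle exposure of the HEK293T reporter cells lasted 16 hr at 37°C.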
* hit, by the source's call; u = inconclusive; x = no result shown; [ ] = dose if it differs, or a comment. Shown are actives, neighbours in structure and some others; about 7.4% of the full set was active somewhere. The call rests on the fitted dose curve; in most records, active means well fitted curve in the direction sought with a large enough effect; inconclusive means small, poorly fitted or top-dose-only effect, or another doubt; inactive means no such curve, though single readings can be large; an effect the other way counts as inactive or inconclusive. Potency means the concentration at half of the fitted maximal effect.

SMILES	NPC1 promoter act	FLuc modulator	Rab9 prom act	SMN2 splice enh	ELG1 genotoxic
c1ccc2c(-c3cn4ccccc4n3)c[nH]c2c1	u	12µM*	3.55µM*	14.1µM*	14.1%
COc1ccc(C(=O)Nc2ccc(Nc3ccccc3)cc2)cc1[N+](=O)[O-]	-5.6%	0.8%	-0.8%	x	-10.5%
Cc1nc(NC(=O)c2ccccc2)sc1-c1csc(N)n1	u	9.53µM*	29.1%	-41.3%	0.0%
CN(C)S(=O)(=O)c1cccc(C(=O)Nc2cc3c(cc2C(=O)O)OCCCO3)c1	16.3%	6.01µM*	6.7%	x	8.4%
COc1ccccc1N(/N=C1\Sc2ccccc2C1=O)C(C)=O	25.5%	12µM*	4.47µM*	x	0.92µM*
CC(=O)c1cccc(Nc2ncnc3c2cnn3-c2cccc(Cl)c2)c1	x	-14.7%	x	x	x
O=C(Oc1ccc(C(=S)N2CCOCC2)cc1)c1ccc(Br)cc1	-1.1%	-0.1%	-0.7%	20.9%	0.7%
O=C(CCCCCn1c(=O)[nH]c2ccsc2c1=O)NCc1ccccc1	x	-1.8%	x	-6.1%	x
O=c1c2cccc(Cl)c2nc2n1Cc1ccccc1-2	u	12µM*	2.82µM*	x	u
Nc1cc(-c2ccc(Br)cc2)nc2cc(-c3ccccc3)nn12	-0.5%	u	-1.9%	-24.9%	-17.0%
CCOc1cccc(C(=O)NC(=S)Nc2ccc(N3CCCC3)cc2)c1	-1.7%	1.0%	5.0%	-37.7%	-3.9%
NCCc1nnc(SCC(=O)Nc2cccc(Cl)c2)o1	-0.3%	2.8%	3.2%	x	0.4%
COC(=O)c1ccc(COC(=O)c2cccnc2Cl)cc1	14.3%	u	22.6%	x	u
Cc1cccc(Cn2cnc3c(cnn3-c3ccc(Cl)cc3)c2=O)c1	x	-0.1%	x	-1.4%	x
CCOc1ccc(C(=O)Nc2nc(C)c(C(=O)OC)s2)cc1	u	0.757µM*	u	x	20.6µM*
Cc1sc2nc3n(c(=O)c2c1C)CCCCC3	-5.3%	-5.5%	1.1%	18.4%	0.2%
CCOc1ccc(NC(=O)Cc2coc3ccc(C)cc23)cc1	x	-2.5%	x	28.0%	x
CCn1c(COc2ccc(C)cc2)nc2ccccc21	u	8.49µM*	2.82µM*	x	13.4%
C[C@@H](O)[C@H]1C(=O)N2C(C(=O)O)=C(SCCN=CN)C[C@H]12	-3.2%[46.1 µM]	x	-5.3%[46.1 µM]	x	x
c1ccc(-n2cnnc2SCc2nc3ccccc3s2)cc1	2.7%	16.9µM*	28.7%	-17.2%	u
Cc1ccc(-c2cc(C(=O)NCC3CCCO3)c3ccccc3n2)cc1C (stereo not given)	5.9%	6.75µM*	2.7%	15.6%	-5.7%
Cc1ccnc(NC(=O)c2ccc([N+](=O)[O-])s2)c1	3.16µM*	13.5µM*	3.55µM*	x	u
COc1ccc(-c2coc3c2c(C)cc2oc(=O)c(CC(=O)O)c(C)c23)cc1	x	7.57µM*	x	15.6%	x
CC(=O)CSc1nc2cc3c(cc2cc1C#N)OCCO3	3.16µM*	0.675µM*	u	x	u
Clc1ccc(CSCCc2ccncc2)cc1Cl	x	x	x	-5.1%[9.22 µM]	x
SMILES	NPC1 promoter act	FLuc modulator	Rab9 prom act	SMN2 splice enh	ELG1 genotoxic
O=C(O)C(=O)/C(=C\c1cccc(Cl)c1)c1ccc2ccccc2n1	4.1%	u	-0.3%	11.2µM*	u
COC(=O)c1sc(NC(=O)c2ccncc2)nc1C	-2.4%	23.9µM*	12.3%	x	3.6%
CCNc1nc(NCC)nc(N/N=C/c2ccc(N(C)C)cc2)n1	2.1%	u	-3.0%	4.2%	-1.3%
CCN(CC)CCCNC(=O)CN1C(=O)CCn2nc(-c3cn(C)c4ccccc34)cc21	x	1.4%	x	x	x
COc1ccc(/C=C2\Sc3ccc(C(=O)N4CCOCC4)cc3N(C)C2=O)cc1	1.8%	15.1µM*	-0.2%	x	-0.7%
CCNC(=O)/C=C/c1ccccc1[N+](=O)[O-]	-2.3%	-0.2%	-2.4%	8.7%	-4.1%
Cc1cc(NC(=O)/C=C/c2ccco2)ccc1NC(=O)c1ccccc1	0.4%	u	9.8%	x	-0.3%
Cc1c2cnn(CC(=O)NC3CCCC3)c(=O)c2c(C)n1Cc1ccccc1	u	23.9µM*	u	x	u
COc1ccc(CNC(=O)C2CCN(c3nnc(-n4c(C)ccc4C)s3)CC2)c(OC)c1	x	-2.3%	x	7.3%	x
CC(=O)c1cccc(NC(=O)Nc2ccccc2)c1	24.6%	12µM*	16.4%	x	1.9%
COc1ccc(/C=C2\CCc3ccccc3C2=O)cc1Cn1cccn1	0.7%	5.36µM*	1.6%	-11.7%	u
O=C(/C=C/c1ccccc1[N+](=O)[O-])Nc1ccccc1	2µM*	6.01µM*	0.708µM*	14.1µM*	u
COc1ccc(NC(=O)c2cc3ccccc3o2)cn1	2.82µM*	13.5µM*	2.51µM*	x	u
CCOC(=O)CN(Cc1ccccc1)C(C(=O)NC1CCCCC1)c1ccccc1 (stereo not given)	x	-6.7%	x	2.2%	x
COc1ccc(-c2cc(C(=O)Nc3cccc(Cl)c3)no2)cc1	1µM*	0.757µM*	1.12µM*	x	1.83µM*
COc1ccc(NC(=O)c2cc(-c3ccco3)on2)cc1	-0.6%	u	18.3%	u	-5.8%
COc1ccc(C(=O)CSc2nccn2C)cc1	2.82µM*	16.9µM*	3.55µM*	x	23.1µM*
Cc1c(C(=O)Nc2cccc3cccnc23)oc2ccccc12	25.9%	-18.4%	u	3.2%	17.6%
Cc1c(-c2ncn[nH]2)sc(C#N)c1-c1ccccc1	7.9%	19µM*	-3.3%	-17.7%	1.9%
Cc1ccc(-c2nc3c4cnn(-c5cc(Cl)ccc5Cl)c4ncn3n2)cc1	x	-5.9%	x	6.0%	x
Cc1ccc(C(=O)O)cc1NC(=S)NC(=O)Cc1ccccc1	-2.1%	-6.1%	-1.0%	17.0%	3.3%
O=C(Oc1ccc(-c2cnc3ccccc3n2)cc1)c1ccc(Br)o1	u	u	27.3%	u	9.2µM*
CCOCCCNC(=O)C1CCCN(Cc2nc(-c3ccc(CC)cc3)oc2C)C1 (stereo not given)	x	4.1%	x	-32.6%	x
Cc1oc2ncn(CC(C)C)c(=O)c2c1C(=O)N(Cc1ccccc1)C(C)C	x	-6.7%	x	x	x
CCn1c(C)cc(C(=O)CSc2nnnn2C2CCCC2)c1C	0.708µM*	1.9µM*	0.708µM*	x	u
Cc1ccc2nc(N/N=C/c3ccccc3C#N)nc(-c3ccccc3)c2c1	0.9%	10.7µM*	6.6%	-8.1%	-5.6%

High-throughput results deposited in PubChem by National Center for Advancing Translational Sciences (NCATS).
